Reference: ChEMBL document CHEMBL4296182, “CO-ADD screening of NIH NCI Diversity Set V”

tested on: Staphylococcus aureus; assay: Antibacterial activity against Staphylococcus aureus MRSA ATCC 43300 (CO-ADD:GP_020); MIC in CAMBH media using NBS plates, by Resazurin F(560/590); type: functional; settings: Concentration 20 uM, ASSAY_TEST Inhibition of Bacterial Growth, detection method Resazurin, Fluorescence (ex560/em590), MEDIA CAMHB, plate type 384well, CORNING #3640, time 18 hr

SMILES	Inhibition [%]
CC(=O)OCCN1c2ccccc2Sc2cnccc21	-12.23
CCC/C(C)=C/c1ccc(CC)cn1	1.51
OCc1nnn(-c2ccccc2)c1CO	11.04
Clc1ccc(-c2c(C3=NCCCN3)nnn2-c2ccc(Cl)cc2)cc1	10.56
COc1ccc(C2OC3=Nc4cc(C)c(C)cc4NC3=C2O)cc1 (centres undefined)	19.36
CCOC(=O)C(C#N)C(=N)C1C(=O)OC2CCCCC21 (centres undefined)	5.44
CC(=O)Nc1ccc(S(=O)(=O)N=S(C)C)cc1	11.09
CCCCSc1cc(O)nc(N)n1	-2.6
O=C(Nc1ccc(F)cc1)OCCOc1ccc([N+](=O)[O-])cc1	6.26
COc1cc2oc3cc(C)oc(=O)c3c2cc1OC	14.15
CCOC(=O)/C(C#N)=C/c1cccc(C)c1	35.48
CCNC(=O)Oc1cccnc1O	2.22
Brc1ccc(/N=N/c2ccc3ccccc3n2)cc1	10.21
OCc1cc(O)c(CO)nn1	-17.8
C=C(C)CN1C(=O)C(C)S/C1=N/N=C1/SCC(=O)N1C (centres undefined)	12.61
CC(=O)CC[N+](C)(C)C.[I-]	1.22
CS(=O)(=O)O.OC(c1cc(C(F)(F)F)nc2c(Cl)cc(Cl)cc12)C1CCCCN1 (centres undefined)	10.44
OCCCCc1nccc2c1[nH]c1ccccc12	-6.35
c1ccc(-c2nnc(-c3ccccn3)s2)nc1	3.28
O=c1oc2c(cc1O)oc(=O)c1cc(O)c(O)c(O)c12	7.4

SMILES	Inhibition [%]
COc1ccc(C(=O)O)nc1C	-3.26
CC1=CN2C(c3cccc([N+](=O)[O-])c3)=NON(c3ccc(C)cn3)C2C=C1 (centres undefined)	16.79
CN(C)c1ccc(/C=C(\C#N)C(=O)c2ccccc2)cc1	3.86
Cc1cc2nc(-c3ccccn3)c(-c3ccccn3)nc2cc1C	-0.99
CC1(C)CC(Nc2ccc(Nc3ccccc3)cc2)CC(C)(C)N1	6.04
Cc1cccc(C)c1NC(=O)NCc1ccco1	-11.45
O=C1NCN(CCO)CN1	3.46
O=C(O)C(c1ccccc1)C1(O)CCCCC1 (centres undefined)	4.6
CC(=O)OC1CCC2(C)C(=CCC3C2CCC2(C)C3CC3OC4(CCC(C)CN4)C(C)C32)C1 (centres undefined)	-5.01
O=C1CCCC1C(=O)Nc1ccc2ccccc2c1 (centres undefined)	9.31
CCOP(=O)(OCC)/C(C#N)=C/c1ccc([N+](=O)[O-])cc1	10.14
Cc1nc(S)nc(O)c1CCC1OCCO1	13.84
C=C(C)C(=O)Nc1ccc(NC(C)C)cc1	12
COC1OC(CO)C(N=C(C)C)C1O (centres undefined)	-11.36
Cc1ccc(Nc2ccc(N)cc2S(=O)(=O)O)cc1	11.37
Cc1ccc(C)c(C(=O)CCC(=O)O)c1	9.56
CCNc1ccccc1C(=O)O	19.64
O=C1COc2cccnc2N1	8.1
O=C1c2ccccc2C2=C3C(O)=NN=C3CCN12	13.67
